Unmarked numbers belong to inactive results.
Assays:
Test in all cases: log2 ratio of Biotin-Ahx-Ub-VS probe labelling (fragment/DMSO); higher = less target engagement (more negative = stronger competition), active = hit call of the paper (q ≤ 0.05, log2 ratio ≤ -1)
Settings in all cases: compound concentration: 200 uM; treatment time: 3 h
ALG13 = molecular target: T1, ALG13 (UniProt Q9NP73)
T1 sequence (whole entry): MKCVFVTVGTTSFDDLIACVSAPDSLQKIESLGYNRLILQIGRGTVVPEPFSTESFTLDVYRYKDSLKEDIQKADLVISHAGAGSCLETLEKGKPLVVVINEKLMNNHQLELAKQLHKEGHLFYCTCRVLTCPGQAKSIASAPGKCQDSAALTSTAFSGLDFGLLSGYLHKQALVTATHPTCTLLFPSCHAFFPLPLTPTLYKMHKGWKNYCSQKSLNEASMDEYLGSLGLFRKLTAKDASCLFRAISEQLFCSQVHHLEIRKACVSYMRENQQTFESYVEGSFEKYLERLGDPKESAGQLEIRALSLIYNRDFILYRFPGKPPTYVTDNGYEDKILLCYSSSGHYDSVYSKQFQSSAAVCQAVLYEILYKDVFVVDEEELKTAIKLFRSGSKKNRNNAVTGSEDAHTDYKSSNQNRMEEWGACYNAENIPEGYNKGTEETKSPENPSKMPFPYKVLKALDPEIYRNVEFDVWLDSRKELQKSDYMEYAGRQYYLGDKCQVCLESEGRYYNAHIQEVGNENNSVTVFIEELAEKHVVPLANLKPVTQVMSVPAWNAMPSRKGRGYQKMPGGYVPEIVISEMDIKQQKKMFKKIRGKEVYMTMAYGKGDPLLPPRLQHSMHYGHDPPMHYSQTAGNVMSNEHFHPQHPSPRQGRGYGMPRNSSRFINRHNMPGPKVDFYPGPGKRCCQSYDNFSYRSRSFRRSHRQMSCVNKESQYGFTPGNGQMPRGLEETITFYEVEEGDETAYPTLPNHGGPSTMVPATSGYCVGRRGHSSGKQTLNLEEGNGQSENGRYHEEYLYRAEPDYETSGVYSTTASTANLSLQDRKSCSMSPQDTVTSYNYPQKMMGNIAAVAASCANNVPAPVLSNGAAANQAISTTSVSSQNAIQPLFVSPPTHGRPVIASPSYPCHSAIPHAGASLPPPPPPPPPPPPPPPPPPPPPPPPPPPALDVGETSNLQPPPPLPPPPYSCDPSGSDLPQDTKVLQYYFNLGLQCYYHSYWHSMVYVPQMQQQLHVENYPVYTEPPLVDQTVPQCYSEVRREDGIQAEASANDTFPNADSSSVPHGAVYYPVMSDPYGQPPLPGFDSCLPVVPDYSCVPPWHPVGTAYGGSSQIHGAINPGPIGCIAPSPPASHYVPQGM
In short: (§1)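 HEK293T lysate (495 µg per sample, in Tris/CHAPS/IGEPAL buffer with protease inhibitors) was exposed in triplicate for 3 h to fragment at 200 µM or to vehicle, then to Biotin-Ahx-Ub-VS at 0.5 µM final for 1 h. Labelled DUBs were enriched on NeutrAvidin, digested with LysC and trypsin, and analysed by diaPASEF LC-MS/MS. Spectronaut label-free quantities were normalised to the global median, and values are average log2 ratios of fragment over vehicle from an unpaired t-test. Only proteins with ≥2 unique peptides were used.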

ATXN3 = ATXN3 (UniProt P54252)
In short: as §1

BAP1 = molecular target: T2, BAP1 (UniProt Q92560)
T2 sequence (whole entry): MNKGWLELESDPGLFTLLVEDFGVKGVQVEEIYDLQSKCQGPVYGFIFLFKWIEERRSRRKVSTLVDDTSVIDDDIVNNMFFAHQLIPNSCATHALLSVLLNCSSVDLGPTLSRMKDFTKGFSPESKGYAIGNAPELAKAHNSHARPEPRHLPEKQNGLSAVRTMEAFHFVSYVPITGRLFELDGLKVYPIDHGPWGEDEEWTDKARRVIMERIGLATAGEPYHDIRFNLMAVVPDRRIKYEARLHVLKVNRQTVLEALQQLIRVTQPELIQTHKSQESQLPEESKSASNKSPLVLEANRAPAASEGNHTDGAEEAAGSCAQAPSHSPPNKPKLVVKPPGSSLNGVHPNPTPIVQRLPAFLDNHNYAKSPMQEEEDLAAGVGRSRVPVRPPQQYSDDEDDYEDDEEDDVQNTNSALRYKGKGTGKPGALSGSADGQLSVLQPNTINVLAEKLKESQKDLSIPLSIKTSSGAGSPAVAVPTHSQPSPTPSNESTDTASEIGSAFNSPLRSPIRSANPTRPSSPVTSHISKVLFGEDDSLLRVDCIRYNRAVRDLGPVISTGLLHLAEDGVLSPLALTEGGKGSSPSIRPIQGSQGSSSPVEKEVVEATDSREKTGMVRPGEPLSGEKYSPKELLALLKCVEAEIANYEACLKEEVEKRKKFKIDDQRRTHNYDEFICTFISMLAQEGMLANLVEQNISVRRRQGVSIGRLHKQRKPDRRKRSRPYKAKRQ
In short: as §1

EIF3F = EIF3F (UniProt O00303)
In short: as §1

EIF3H = EIF3H (UniProt O15372)
In short: as §1

FAM105A = molecular target: T3, FAM105A (UniProt Q9NUU6)
T3 sequence (whole entry): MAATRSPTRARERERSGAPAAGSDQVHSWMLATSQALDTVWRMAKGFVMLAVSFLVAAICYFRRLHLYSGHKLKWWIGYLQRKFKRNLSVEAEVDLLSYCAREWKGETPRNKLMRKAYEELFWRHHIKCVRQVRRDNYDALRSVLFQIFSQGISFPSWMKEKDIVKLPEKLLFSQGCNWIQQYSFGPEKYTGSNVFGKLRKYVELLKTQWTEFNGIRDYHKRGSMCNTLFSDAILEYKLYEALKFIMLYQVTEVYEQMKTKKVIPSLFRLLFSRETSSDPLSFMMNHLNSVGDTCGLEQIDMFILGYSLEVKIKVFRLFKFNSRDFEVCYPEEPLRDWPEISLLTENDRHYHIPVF
In short: as §1

OTUB1 = OTUB1 (UniProt Q96FW1)
In short: as §1

OTUD4 = molecular target: T4, OTUD4 (UniProt Q01804)
T4 sequence (whole entry): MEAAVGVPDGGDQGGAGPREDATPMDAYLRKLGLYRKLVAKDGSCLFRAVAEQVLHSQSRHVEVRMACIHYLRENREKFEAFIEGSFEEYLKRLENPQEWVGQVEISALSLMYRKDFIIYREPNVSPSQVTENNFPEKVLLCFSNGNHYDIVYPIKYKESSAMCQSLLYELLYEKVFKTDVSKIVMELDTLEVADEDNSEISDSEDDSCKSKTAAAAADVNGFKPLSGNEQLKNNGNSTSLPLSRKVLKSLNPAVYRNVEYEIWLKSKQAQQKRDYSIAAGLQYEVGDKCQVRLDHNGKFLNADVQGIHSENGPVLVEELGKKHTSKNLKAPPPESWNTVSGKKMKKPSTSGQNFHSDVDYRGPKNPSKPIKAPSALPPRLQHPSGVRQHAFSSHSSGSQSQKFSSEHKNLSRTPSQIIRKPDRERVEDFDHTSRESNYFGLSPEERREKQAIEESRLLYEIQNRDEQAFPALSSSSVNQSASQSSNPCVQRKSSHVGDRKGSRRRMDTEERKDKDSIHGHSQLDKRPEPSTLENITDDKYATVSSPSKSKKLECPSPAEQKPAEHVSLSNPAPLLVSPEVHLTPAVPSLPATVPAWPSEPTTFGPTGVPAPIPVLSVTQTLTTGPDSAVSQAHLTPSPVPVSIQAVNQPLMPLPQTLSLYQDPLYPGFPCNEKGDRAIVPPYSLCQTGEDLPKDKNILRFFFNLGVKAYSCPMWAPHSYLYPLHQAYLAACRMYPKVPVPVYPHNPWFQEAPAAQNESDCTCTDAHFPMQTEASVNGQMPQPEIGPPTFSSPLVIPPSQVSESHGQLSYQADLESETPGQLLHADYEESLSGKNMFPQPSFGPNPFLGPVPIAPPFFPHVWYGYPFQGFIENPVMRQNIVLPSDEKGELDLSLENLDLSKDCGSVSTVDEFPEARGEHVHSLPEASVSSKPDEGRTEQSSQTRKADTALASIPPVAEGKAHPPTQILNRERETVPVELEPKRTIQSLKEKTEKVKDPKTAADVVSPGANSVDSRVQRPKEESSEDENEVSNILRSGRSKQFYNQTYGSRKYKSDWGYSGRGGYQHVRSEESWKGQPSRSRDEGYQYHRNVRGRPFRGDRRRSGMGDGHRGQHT
In short: as §1

OTUD5 = molecular target: T5, OTUD5 (UniProt Q96G74)
T5 sequence (whole entry): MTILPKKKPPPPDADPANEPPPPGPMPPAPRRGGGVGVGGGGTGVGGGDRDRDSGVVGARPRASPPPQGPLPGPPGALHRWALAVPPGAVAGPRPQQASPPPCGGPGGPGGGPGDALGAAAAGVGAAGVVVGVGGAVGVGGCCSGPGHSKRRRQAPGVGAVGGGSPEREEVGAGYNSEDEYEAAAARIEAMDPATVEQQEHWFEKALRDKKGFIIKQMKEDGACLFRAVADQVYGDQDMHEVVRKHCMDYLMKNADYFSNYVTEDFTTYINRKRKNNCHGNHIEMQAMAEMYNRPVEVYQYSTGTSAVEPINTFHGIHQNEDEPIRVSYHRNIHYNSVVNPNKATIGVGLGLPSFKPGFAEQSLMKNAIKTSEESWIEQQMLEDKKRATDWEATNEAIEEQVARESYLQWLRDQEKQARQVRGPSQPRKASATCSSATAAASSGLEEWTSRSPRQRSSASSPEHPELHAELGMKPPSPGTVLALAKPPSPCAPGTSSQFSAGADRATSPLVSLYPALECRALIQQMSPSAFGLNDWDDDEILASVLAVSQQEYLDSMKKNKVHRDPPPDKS
In short: as §1

Chain of EIF3F (O00303 whole entry): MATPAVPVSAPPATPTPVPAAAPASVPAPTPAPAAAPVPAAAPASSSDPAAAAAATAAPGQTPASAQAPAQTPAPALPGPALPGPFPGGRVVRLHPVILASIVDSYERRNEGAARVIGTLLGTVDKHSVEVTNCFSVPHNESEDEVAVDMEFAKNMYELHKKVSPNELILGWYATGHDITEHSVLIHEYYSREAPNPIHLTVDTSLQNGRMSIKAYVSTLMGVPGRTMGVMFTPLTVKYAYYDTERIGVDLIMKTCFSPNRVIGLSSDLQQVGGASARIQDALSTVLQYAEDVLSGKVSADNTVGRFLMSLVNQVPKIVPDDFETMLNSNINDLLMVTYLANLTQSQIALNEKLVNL
Chain of EIF3H (O15372 whole entry): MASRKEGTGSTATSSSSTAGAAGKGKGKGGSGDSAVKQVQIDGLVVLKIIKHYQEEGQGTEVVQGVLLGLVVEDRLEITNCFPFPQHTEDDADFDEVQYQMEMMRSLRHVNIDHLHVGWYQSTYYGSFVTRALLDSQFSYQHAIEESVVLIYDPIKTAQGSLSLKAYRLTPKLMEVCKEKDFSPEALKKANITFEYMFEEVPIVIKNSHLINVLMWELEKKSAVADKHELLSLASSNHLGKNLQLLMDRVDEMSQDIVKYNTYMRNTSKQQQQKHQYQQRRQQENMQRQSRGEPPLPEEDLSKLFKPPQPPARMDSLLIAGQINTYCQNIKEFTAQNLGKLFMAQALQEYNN
Chain of ATXN3 (P54252 whole entry): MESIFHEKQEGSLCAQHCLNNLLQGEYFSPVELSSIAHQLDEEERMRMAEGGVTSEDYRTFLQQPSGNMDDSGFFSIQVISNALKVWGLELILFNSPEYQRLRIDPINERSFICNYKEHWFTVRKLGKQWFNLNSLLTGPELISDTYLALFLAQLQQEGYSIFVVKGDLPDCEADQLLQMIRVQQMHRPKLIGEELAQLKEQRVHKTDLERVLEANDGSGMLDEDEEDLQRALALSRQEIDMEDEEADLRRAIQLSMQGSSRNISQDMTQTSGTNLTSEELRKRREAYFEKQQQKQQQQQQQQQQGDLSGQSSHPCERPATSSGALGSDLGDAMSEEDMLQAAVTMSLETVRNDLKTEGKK
Chain of OTUB1 (Q96FW1 whole entry): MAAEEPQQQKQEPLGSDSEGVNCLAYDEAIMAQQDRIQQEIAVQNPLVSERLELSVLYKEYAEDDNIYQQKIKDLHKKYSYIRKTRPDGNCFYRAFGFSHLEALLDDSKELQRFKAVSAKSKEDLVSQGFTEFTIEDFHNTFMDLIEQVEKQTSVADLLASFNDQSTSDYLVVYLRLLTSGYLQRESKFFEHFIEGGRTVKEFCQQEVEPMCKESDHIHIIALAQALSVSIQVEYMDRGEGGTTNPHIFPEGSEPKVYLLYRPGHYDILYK

## Cc1cc(Cl)ccc1NC(=O)CCl
ALG13
  log2 ratio of Biotin-Ahx-Ub-VS probe labelling: -0.00605
ATXN3
  log2 ratio of Biotin-Ahx-Ub-VS probe labelling: -0.0857
BAP1
  log2 ratio of Biotin-Ahx-Ub-VS probe labelling: -3.02 (active)
EIF3F
  log2 ratio of Biotin-Ahx-Ub-VS probe labelling: 0.0767
EIF3H
  log2 ratio of Biotin-Ahx-Ub-VS probe labelling: 0.0385
FAM105A
  log2 ratio of Biotin-Ahx-Ub-VS probe labelling: 0.174
OTUB1
  log2 ratio of Biotin-Ahx-Ub-VS probe labelling: -0.116
OTUD4
  log2 ratio of Biotin-Ahx-Ub-VS probe labelling: -0.0791
OTUD5
  log2 ratio of Biotin-Ahx-Ub-VS probe labelling: -0.0787

— the supplement of paper PMC11732987, “Enantioselective OTUD7B fragment discovery through chemoproteomics screening and high-throughput optimisation” (Communications Chemistry, 2025)
